Screening results from PubChem.
Sampled rows, rich in hits. Any-hit rate of the full collection: about 6.2%.
HCMV inh – qHTS Assay for inhibitors of the human cytomegalovirus (HCMV); HFF cells, HCMV-luciferase reporter, 72 h; stronger effect = lower value; activity change, negative = inhibition, % at 57.5 µM; hit rate 4.5% among 410,000; AID 1259415, 2018; in the data active = activity change below about -60%; inconclusive = no clear call, values can overlap the other calls; inactive = above about -39%
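Human foreskin fibroblasts infected with luciferase-reporter HCMV at MOI 1 PFU/cell, compounds at two doses. Luciferase measured 72 h post infection; normalized to buffer-only basal and Salinomycin (10uM) controls.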
FMDV antiviral – High Throughput Screening for Foot and Mouth Disease Virus Antivirals | FMDV antiviral cell-based qHTS | Potency, µM (top dose mostly 57.9 µM), for the others: at the top dose activity change, negative = inhibition, most hits filed as inhibitors | hit rate 1.2% among 410,000 | AID 1159524, 2015; calls by dose curve; tested in HEK293T cells; also: read-out not given here; potency is read from the fitted curve at half-maximal effect; nearly all actives have a fitted effect of over 45% in size
MARV entry inh – qHTS for inhibitors of binding or entry into cells for Marburg Virus | Marburg virus pseudotyped entry inhibition, cell reporter | Potency, µM (titrated, usually from 37.8 µM), for inactives: at the top dose activity change, negative = inhibition, usual class: inhibitors | hit rate 1.8% among 300,000; calls by dose curve; tested in HEK293 cells; also: potency is read from the fitted curve at half-maximal effect
Lassa entry inh – qHTS for Inhibitors of binding or entry into cells for Lassa Virus; Lassa virus pseudotype entry inhibition, cell reporter; Potency, µM (titrated, usually from 37.9 µM), inactives show at the top dose activity change, negative = inhibition, most hits filed as inhibitors; hit rate 1.2% among 300,000; AID 540256, 2011; calls by dose curve; tested in HEK293 cells; also: potency is read from the fitted curve at half-maximal effect; nearly all actives have a fitted effect of over 50% in size
Active calls of the source: *; u = inconclusive; x = not tested or not shown; [ ] = dose if it differs, or a comment. % is scaled to controls: 0 for no effect and ±100 for the full control effect.

SMILES | HCMV inh | FMDV antiviral | MARV entry inh | Lassa entry inh
CC(C)N1CCC2(CC1)N=C(c1ccc3c(c1)OCO3)CC(c1cc(Cl)ccc1O)N2 (centres undefined) | -81* | u | -28% | u
COc1ccc(-n2cc(CNCC3CC(=O)N(C4CC4)C3)c(-c3ccccc3Cl)n2)cc1 (centres undefined) | 3 | -13% | 11µM* | u
C[C@@H]1CN([C@@H](C)CO)C(=O)c2cc(-c3ccccc3F)cnc2O[C@H]1CN(C)Cc1cccc(F)c1 | 4 | -6% | x | x
CCOC(=O)N1CCc2c(sc3nc4n(c(=O)c23)N=C(c2ccc(OC)cc2)CS4)C1 | 24 | -20% | 1%[46.1 µM] | -4%[46.1 µM]
O=C(NC(Cc1ccccc1)C(=O)O)/C(=C/c1cccc(Br)c1)NC(=O)c1ccco1 (centres undefined) | 0 | -10% | -11%[46.1 µM] | -6%
COc1ccc(-c2nc(-n3c(C)c(C(C)=O)c(C(C)=O)c3C)sc2C)cc1OC | 48 | -28% | -21% | 3%
Cc1ccc(S(=O)(=O)N(C)c2cccc3c2S(=O)(=O)N([C@H](C)c2ccccc2)C[C@@H](COCc2ccccc2)O3)cc1 | -65* | x | x | x
CCOC(=O)CNC(=O)CSc1nnc(NC(=O)c2ccc(C)cc2)s1 | -29 | -60% | 6.3µM* | u
COCCn1c(=S)[nH]c2sc3c(c2c1=O)CCCC3 | 0 | 8% | 3%[46.1 µM] | -7%[46.1 µM]
CC(C)CCn1c(=O)c2sccc2n2c(CCCC(=O)NCc3ccc(F)cc3)nnc12 | -22 | -20% | x | 1%[46.1 µM]
CN(C(=O)CSc1nc2ccccc2o1)C1CCS(=O)(=O)C1 (centres undefined) | 4 | 45% | 24% | -7%
COc1ccc(CNC(=O)CSCc2cnn(-c3ccccc3)c2-n2cccc2)cc1OC | -80* | 16µM* | u | u
CC(=O)c1cccc(NS(=O)(=O)c2c(C)nc3sc(C)cn3c2=O)c1 | -11 | -21% | x | -19%[46.1 µM]
CC1CCCN(C(=O)c2cc3c(Cl)nc4ccccc4c3s2)C1 (centres undefined) | -4 | 24% | 23%[46.1 µM] | -1%[46.1 µM]
O=C1NC[C@H](Cc2ccccc2)N(CCc2cccc(F)c2)C1=O | 18 | -14% | x | x
CCOC(=O)N1CCN(C(=O)CCC(=O)c2ccc(OCC)cc2)CC1 | -28 | 7% | 13%[46.1 µM] | 11µM*
O=C(c1ccccc1)c1ccc(OCC(O)CN2CCN(Cc3ccccc3)CC2)cc1 (centres undefined) | -7 | -26% | 15µM* | u
O=C(Nc1cc(C(F)(F)F)ccc1F)C1CCCCC1 | -106* | -9% | u | 20%
COc1ccc(CNC(=O)CN2CCC(C(=O)c3ccc(OC)cc3)CC2)cc1 | -78* | u | -20% | u
CC(=O)N1c2ccc(S(=O)(=O)N3CCC(C(=O)Nc4cccc(Cl)c4)CC3)cc2CC1C (centres undefined) | -88* | u | x | x
CC[C@@H](C)[C@H](CNC)NC[C@@H](Cc1cccc2ccccc12)NCCc1cccc(C(F)(F)F)c1 | -99* | -69% | x | x
NC(Cc1ccc(F)cc1)c1csc(NC(=O)NC(c2ccccc2)c2ccccc2)n1 (centres undefined) | -103* | u | x | x
O=S(=O)(NC(=S)NC1CCCCC1)c1ccccc1 | -22 | -15% | 2%[46.1 µM] | 14%[46.1 µM]
CCCN(CCC)CC(O)Cn1cc(/C=C/C(=O)c2ccc(OCC)cc2)c2ccccc21 (centres undefined) | -106* | 0% | u | u
O=C(N/N=C/c1c(O)n(-c2ccccc2Cl)c(=O)c2ccccc12)C1COc2ccccc2O1 (centres undefined) | x | 3% | u | u
SMILES | HCMV inh | FMDV antiviral | MARV entry inh | Lassa entry inh
COc1ccc(C(=O)Nc2ccccc2C(=O)NC(Cc2ccc(O)cc2)C(=O)NNC(=O)c2ccncc2)cc1 (centres undefined) | -27 | 9% | -3%[46.1 µM] | 0%
c1cn(-c2ncnc3sc4c(c23)CCCC4)cn1 | -70* | 0% | 0% | 21%
Cc1c(C(=O)N/N=C/C(C)C)[nH]c2ccc([N+](=O)[O-])cc12 | -75* | -6% | 13%[46.1 µM] | u
CSc1nsc(N/N=C/c2ccccc2)c1C#N | -39 | 28% | -29%[46.1 µM] | -2%
CC(=O)Nc1cccc(/C(C)=N/N2C(C)CCCC2C)c1 (centres undefined) | 6 | 0% | x | x
COc1ccc(NC(=O)c2ccc(CN(c3cc(Cl)ccc3C)S(=O)(=O)c3ccccc3)cc2)cc1OC | -18 | -12% | 4.1µM* | -18%
O=C(O)CN1C(=O)COc2ccc(S(=O)(=O)N3CCCCCC3)cc21 | -61* | -15% | x | x
